GSTO1 inh: counter-screen for RBBP9 inhibitors: inhibitors of human GSTO1 | P78417 | recombinant GSTO1, activity-based probe fluorescence polarization | inhibition, % at 5.96 µM | 1.1% of 300,000 active | AID 1974;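 active means inhibition above the campaign mean inhibition plus 3 SD, cut at about 35% in these data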;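 further: 0% = GSTO1-1 with DMSO and 100% = wells lacking GSTO1-1 enzyme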
LYPLA1 inh: LYPLA1 (human) inhibition in PME1 counter-screen | 0.16% of 320,000 active | O75608 | recombinant LYPLA1, FP-Rh probe fluorescence polarization | inhibition, % at 5.9 µM;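 active means inhibition above the mean of all tested compounds plus 3 SD, set per campaign, cut at about 14% in these data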;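 further: inhibitors block serine hydrolase probe labeling of LYPLA1 so polarization falls; 0% = enzyme with DMSO and 100% = wells lacking LYPLA1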
LYPLA2 counter: LYPLA2 (human) inhibition in PME1 counter-screen; O95372; recombinant LYPLA2, FP-Rh probe fluorescence polarization; inhibition, % at 5.9 µM; 0.38% of 320,000 active;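 active means inhibition above the screen-wide mean plus 3 SD, limit set per campaign, cut at about 26% in these data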;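 further: 0% = LYPLA2 with DMSO and 100% = wells lacking LYPLA2 enzyme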
PME-1 inh: blocks human protein phosphatase methylesterase 1. Q9Y570. recombinant PME-1, FP-Rh probe fluorescence polarization. inhibition, % at 5.9 µM. 0.53% of 320,000 active. AID 2130;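 active means inhibition above the campaign mean of all compounds plus 3 SD, cut at about 26% in these data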;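 further: competitive labeling of PME-1 active site by serine hydrolase directed probe; 0% = PME-1 with DMSO and 100% = wells lacking PME-1 enzyme; inhibitors block probe labeling so polarization falls and inhibition rises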
Fam108B counter: blocks mouse Fam108B hydrolase in RBBP9 counter-screen; 0.33% of 300,000 active; recombinant Fam108B, FP-Rh probe fluorescence polarization; inhibition, % at 9.51 µM;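 active means inhibition above the screen mean inhibition plus 3 SD, computed separately per campaign, cut at about 18% in these data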;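 further: inhibitors lower polarization as less probe binds the enzyme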
PAD4 inh: PAD4 (human) enzyme inhibition; Q9UM07; recombinant PAD4, RCA probe fluorescence polarization; inhibition, % at 6.36 µM; 0.41% of 330,000 active;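 active means percent inhibition above a cutoff equal to the mean of all tested compounds plus 3 SD, cut at about 15% in these data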;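 further: 0% = PAD4 with RCA probe and DMSO and 100% = probe without PAD4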
LYPLA2 conf: counter-screen for PME1 inhibitors: confirmation of human LYPLA2 inhibitors. AID 2232. shares compounds with LYPLA2 counter. inhibition, % at 5.9 µM. 72% of 1,100 active. recombinant LYPLA2, FP-Rh probe fluorescence polarization;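 active means mean inhibition across replicates above the hit cutoff set in the primary screen, cut at about 26% in these data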;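 further: blocked labeling of the enzyme by serine hydrolase FP-Rh probe lowers polarization; 0% = enzyme with DMSO and 100% = wells lacking LYPLA2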
LYPLA2 gel ABPP: LYPLA2 (human) inhibition, late stage results. shares compounds with LYPLA2 counter. rhLYPLA2 in mouse brain proteome, gel ABPP FP-Rh. inhibition, % at 20 µM. 30% of 150 active;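 active means inhibition of LYPLA2 enzyme probe labeling above about 50%, limit read from the data; inactive means inhibition below that limit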;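 further: loss of FP-Rh probe labeling of the LYPLA2 gel band measured as band density; 0% = DMSO only control band and 100% = blank gel background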
The depositor's hits bear a star; x = not tested or not shown. This is a sample that favours compounds with a hit; in the whole collection about 1.7% have one here.

SMILES | GSTO1 inh | LYPLA1 inh | LYPLA2 counter | PME-1 inh | Fam108B counter | PAD4 inh | LYPLA2 conf | others
COC(=O)c1ccc(OC)cc1OCC(=O)N1CCN(c2ccc(F)cc2)CC1 | -5 | 2 | 0 | 0 | -3 | 1 | x
O=C1NC(Cc2ccccc2)c2nc3ccc(Cl)cc3c(=O)n2-c2ccc(Cl)cc21 (centres undefined) | x | -5 | 26* | -11 | x | -4 | -11
CSc1ncccc1C(=O)N1CCN(S(=O)(=O)c2ccc3c(c2)OCCO3)CC1 | x | x | x | x | x | 4 | x
O=[N+]([O-])c1ccc(Oc2cccc(F)c2)c2ccncc12 | 12 | 6 | 43* | 5 | -1 | -10 | 44*
COC(=O)c1ccc(N2CCC(c3cc(-c4ccc(OC)cc4)n[nH]3)CC2)c([N+](=O)[O-])c1 | -23 | -11 | 26* | -21 | -10 | 0 | 26
Cc1cccnc1NC(=O)C(c1ccccc1)c1ccccc1 | 4 | 0 | 27* | -7 | -2 | 1 | -1
Cc1ccc2nc(NCc3ccco3)c(C=NCc3ccco3)c(=O)n2c1 | 1 | 0 | 32* | 3 | 2 | -4 | -3
O=C(NCC(=O)N1CCN(C/C=C/c2ccccc2)CC1)c1ccc(Br)cc1 | x | x | x | x | x | -7 | x
CCOC(=O)C1CCN(C(=O)c2ccc(Oc3cc(Cl)cc(Cl)c3)o2)CC1 | 1 | 4 | 27* | 2 | -2 | 0 | 49*
CC(C)C(=O)NNC(=O)CSc1ncnc2c1cnn2-c1ccccc1Cl | -6 | -2 | -3 | -1 | 0 | 2 | x
COc1ccc(C(=O)NC(=S)Nc2cccnc2)cc1[N+](=O)[O-] | 2 | 8 | 28* | 5 | 5 | 6 | 28*
Cc1cccc(NC(=O)Cn2nnc3sc4c(c3c2=O)CC(C)(C)OC4)c1 | 0 | -1 | 39* | -2 | -2 | -4 | 48*
CCN(CC)C(=O)c1csc(Nc2ccc(C)cc2)n1 | 0 | 1 | 4 | 2 | 2 | 0 | x
Cc1cc2c(NC(=O)Nc3ccccc3)cccc2nn1 | 13 | -5 | 35* | 0 | -1 | -1 | 36*
O=C(COc1cccnc1[N+](=O)[O-])Nc1c(Cl)cccc1Cl | x | x | x | x | x | -1 | x
O=C1CCCN1CC(=O)N1CCCC(N2CCN(c3cccc(Cl)c3)CC2)C1 (centres undefined) | 1 | -2 | 7 | 1 | 3 | -1 | x
Cc1ccc(NC(=O)Cn2nnc3ccccc3c2=O)cc1C | -8 | -4 | 8 | -7 | 0 | 3 | x
Cc1nn(-c2ccccc2)c(C)c1C(=O)OCC(=O)Nc1ccccc1 | x | 3 | 39* | 5 | x | 6 | 25
Cc1ccc(C(=O)NCCNc2ccc([N+](=O)[O-])cc2C(F)(F)F)cc1 | 13 | -3 | 8 | 8 | -1 | 4 | x
COc1ccc(OC)c(C2Nc3c(Cl)ccc(C(=O)O)c3C3C=CCC32)c1 (centres undefined) | 20 | -1 | -1 | -2 | 4 | -3 | x
CCc1cc(C(=O)N2CCCC(N3CCN(c4cccc(C(F)(F)F)c4)CC3)C2)n(C)n1 (centres undefined) | 4 | 11 | 81* | -3 | -2 | 1 | 74* | LYPLA2 gel ABPP=43
Fc1ccccc1COc1ccc(/C=N/n2cnnc2)cc1 | -2 | 4 | 26* | 8 | 3 | -5 | 12
COc1ccc(Cc2nnc(SCC(=O)c3ccccc3)o2)cc1 | 19 | -4 | 8 | -1 | -4 | 3 | x

Source: PubChem (The Scripps Research Institute Molecular Screening Center)
